# Tau FP inhib – blocks human tau fibril formation measured by polarization. P10636. K18 P301L tau heparin fibrillization, Alexa594 FP, 6 h. Potency, µM (titrated, usually from 57.7 µM), usual class: inhibitors. 280,000 tested, 0.39% active. AID 1468; note: nearly all actives have a fitted effect of over 55% in size
#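 Read-out: fluorescence polarization of Alexa 594-labeled tau (0.24 uM), 555 nm excitation, 632 nm emission. Mixtures held 15 uM unlabeled K18 P301L, compound and 20 uM heparin, pH 7 acetate buffer, incubated 6 hr at 37 C.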
# Tau fibril ThT – inhibitors of human tau fibril formation, thioflavin T binding; recombinant tau K18 P301L, heparin-induced fibrillization, ThT fluorescence; Potency, µM (titrated, usually from 57.4 µM), actives largely listed as inhibitors; 270,000 tested, 2.1% active; note: nearly all actives have a fitted effect of over 55% in size
#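 Heparin-induced fibrillization of the P301L-mutant K18 repeat-domain fragment of human tau was followed by ThT binding in quantitative high-throughput format.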
# FBPA coupling cs – inhibits coupling enzyme system, counter-screen for aldolase hits. 290,000 tested, 0.67% active. activity change, negative = inhibition, % at 58.2 µM, hits read low. coupling enzyme system counterscreen, AmpLite Red fluorescence. AID 2472; in the data active = activity change below about -30%
#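 Activity here indicates interference with the coupling reaction, not aldolase inhibition. Compounds at 57.5 uM final met coupling enzymes for 10 min at RT; substrate and AmpLite Red detection followed, with a 525/598 nm fluorescence read after 20 min.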
# Tau fluor counter – counter-screen for tau fibril formation inhibitors. tau K18 P301L (four-repeat tau fragment) Alexa594 fluorescence, heparin fibrillization. Potency, µM (highest dose often 57.7 µM). 280,000 tested, 0.93% active. AID 1463; note: nearly all actives have a fitted effect of over 55% in size
#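 Human K18 P301L tau (15 uM unlabeled plus 0.24 uM Alexa 594-labeled, final) in 100 mM sodium acetate pH 7 was mixed with compound and 20 uM heparin and incubated 6 hr at 37 C.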
# USP1 inh – inhibitors of human USP1/UAF1 deubiquitinase | O94782 | recombinant USP1/UAF1, Ub-Rhodamine cleavage fluorescence | Potency, µM (titrated, usually from 57.1 µM), usual class: inhibitors | 390,000 tested, 0.23% active | AID 743255; note: nearly all actives have a fitted effect of over 60% in size
# Target sequence (O94782 whole entry, looked up): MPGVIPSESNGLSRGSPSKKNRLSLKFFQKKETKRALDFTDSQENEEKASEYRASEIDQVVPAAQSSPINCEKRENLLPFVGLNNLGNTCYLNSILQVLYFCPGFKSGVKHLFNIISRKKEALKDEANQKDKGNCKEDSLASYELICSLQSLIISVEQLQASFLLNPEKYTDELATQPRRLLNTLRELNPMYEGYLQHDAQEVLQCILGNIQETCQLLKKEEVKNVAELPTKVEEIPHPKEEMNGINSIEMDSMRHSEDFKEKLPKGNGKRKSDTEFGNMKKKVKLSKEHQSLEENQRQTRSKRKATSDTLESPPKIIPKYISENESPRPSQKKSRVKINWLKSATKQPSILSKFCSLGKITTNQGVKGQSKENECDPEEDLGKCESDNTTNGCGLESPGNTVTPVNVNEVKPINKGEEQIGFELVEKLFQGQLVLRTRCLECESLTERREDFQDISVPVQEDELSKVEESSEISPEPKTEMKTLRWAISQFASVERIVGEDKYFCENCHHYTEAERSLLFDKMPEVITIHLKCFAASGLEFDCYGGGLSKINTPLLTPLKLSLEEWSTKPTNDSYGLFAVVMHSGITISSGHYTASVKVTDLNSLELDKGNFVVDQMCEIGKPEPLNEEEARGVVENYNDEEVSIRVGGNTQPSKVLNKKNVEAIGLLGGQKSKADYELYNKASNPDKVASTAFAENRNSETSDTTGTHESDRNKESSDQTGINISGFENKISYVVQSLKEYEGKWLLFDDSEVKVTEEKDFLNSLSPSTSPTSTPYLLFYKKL
#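 USP1/UAF1 complex at 1 nM was preincubated with compound for 15 min at room temperature, then Ub-Rho substrate (150nM final) was added. Fluorescence (480/540 nm) was read kinetically, 6 reads every 60 seconds.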
# Numbers stand for hits; n = inactive; u = inconclusive; x = no result shown; [ ] = another dose, or the depositor's remark. The list is not random: actives were taken first. Their share in the collection is about 2.3%. Unless noted, calls come from the whole dose curve; as a rule, active = well fitted curve in the direction sought with a large enough effect; inconclusive = small, poorly fitted or top-dose-only effect, or another doubt; inactive = no such curve, though single readings can be large; an effect the other way counts as inactive or inconclusive.
SMILES,Tau FP inhib,Tau fibril ThT,FBPA coupling cs,Tau fluor counter,USP1 inh
O=C/C=C/c1coc2ccc3ccccc3c2c1=O,n,14µM,n,u,n
CC(C)C(NS(=O)(=O)c1cccs1)C(=O)NCCCN1CCCCCC1 (centres undefined),x,x,n,x,n
Cc1ccc(Nc2c(-c3ccncc3)nc3ccc(C)cn23)cc1,n,u,x,n,n
COC(=O)c1ccc2c(c1)C(C)(C)C(/C=C/c1ccc(O)cc1)=[N+]2C,u,13µM,n,u,n
Cc1cc(C(=O)N/N=C/c2cccc([N+](=O)[O-])c2)c2ccccc2n1,n,u,n,n,n
Oc1ccc(/C=N/Nc2nc(-c3cccnc3)nc3ccccc23)c(O)c1,u,2.2µM,n,11µM[quencher],n
COc1ccc(-c2nc(-c3ccccc3)c(NC(C)C)o2)cc1,n,n,n,n,x
CCCCNC(=O)Nc1ccccc1CC,n,n,n,n,n
COC(=O)c1sc(C(=O)OC)c(C(=O)OC)c1C(=O)OC,n,n,n,n,n
COc1ccc(/C=C/C(=O)c2cc(Br)ccc2O)cc1OC,n,u,n,n,n
CCOc1ccc(NC(=O)CN(Cc2ccccc2)S(=O)(=O)c2ccc3nc(C)sc3c2)cc1,n,n,x,n,n
CN1C(=O)C(C)(C)c2cc(S(=O)(=O)NCc3ccc(C(=O)Nc4ccc(Cl)cc4)cc3)ccc21,u,n,x,n,n
Oc1[nH]c2ccccc2c1N=Nc1ccccn1,x,x,x,x,n
C=CCC1C=CC(Oc2ccc(OC)cc2)C(COC(=O)c2ccc(Br)cc2)O1 (centres undefined),n[11.6 µM],n[11.5 µM],n,n[11.6 µM],x
Cc1onc(-c2ccccc2)c1C(=O)N(Cc1ccco1)Cc1cccs1,n,n,-35,n,n
CN(C)c1nc(N/N=C/c2ccccc2O)nc(Nc2ccc(F)cc2)n1,u,u,n,8.91µM[quencher],n
Cc1ccc(-c2ccc(/C=C(\C#N)C(N)=S)n2C)cc1,n,1µM,n,u,n
Cc1ccc(/C=N/n2cc(-c3ccccc3)[nH]c2=S)s1,n,u,n,u,n
Cc1ccc(C(=O)/C=C/Nc2cccc([N+](=O)[O-])c2)o1,n,14.1µM,n,u,n
N#Cc1ccc(C(=O)Nc2ccc3c(c2)N(C2CCCC2)C(=O)c2ccccc2S3)cc1,u,n,x,u,n
Nc1nnc(CC(=O)N/N=C/c2ccc(-c3ccccc3)o2)s1,n,u,n,n,n
COc1ccc(/C=N/Nc2nc3ccccc3[nH]2)cc1OC,u,13µM,n,u,n
Cc1[nH]c2ccc(C(=O)Nc3ccc(F)cc3)cc2c1C,u,12.6µM,x,14.1µM[quencher],n
CCCCN1C(=O)/C(=C/C=C2\SCCN2C)SC1=S,u,14.1µM,n,u,n
CCCCNc1nc(C)nc2c1nc(-c1ccccc1)n2C1CCN(Cc2ccccc2)C1 (centres undefined),n,n,n,n,x
SMILES,Tau FP inhib,Tau fibril ThT,FBPA coupling cs,Tau fluor counter,USP1 inh
Cc1[nH][nH]c(=O)c1C(c1ccc(-c2cccc(Cl)c2)o1)c1c(C)[nH][nH]c1=O,u,x,-48,u,28µM
O=c1c2c(-c3ccc(Cl)cc3)ccnc2[nH]n1-c1ccccc1,n,u,x,n,n
CN(C)c1oc(-c2ccccc2[N+](=O)[O-])nc1C#N,u,u,-30,n,n
Cc1cc(C(=O)COC(=O)c2ccc(N)c([N+](=O)[O-])c2)c(C)n1Cc1ccc2c(c1)OCO2,u,u,n,4.5µM[quencher],n
COC(=O)CN(Cc1ccccc1)S(=O)(=O)c1ccc(OC)c(OC)c1,u,15.8µM,n,n,n
CCC12CN3CC(CC)(CN(C1)C3c1c[nH]c3ccccc13)C2=O (centres undefined),n,n,x,n,n
COc1cc2c(cc1OC)[C@H](C)N(CC1C(=O)O[C@@H]3C[C@@]4(C)CCC[C@H](C)[C@@]45OC5[C@H]13)CC2 (some centres undefined),n,u,n,n,x
Cc1ccc(Nc2nc(-c3cccs3)cs2)nc1,n,16µM,n,22µM[quencher],n
COc1ccc(CCNC(=O)Cn2c(=O)nc(-c3ccccc3F)c3cc(Cl)ccc32)cc1OC,n,n,x,n,n
COc1ccc2nc(Nc3ccc4c(c3)OCO4)sc2c1,n,u,n,u,n
COc1cc2nc3c(c([Si](C)(C)C(C)(C)C)c2cc1OC)Cn1c-3cccc1=O,n,u,-42,n,x
COc1ccc(NC(=O)N2CCOc3ccc(Cl)cc32)cc1,n,n,x,8.9µM[quencher],n
COc1cc(NC(=S)N2CCN(CCO)CC2)c(OC)cc1Cl,n,n,n,n,n
O=C(NP(=O)(N1CCCC1)N1CCCC1)C1=C(N2CCOCC2)/C(=C/c2cccc([N+](=O)[O-])c2)CC1,n,n,n,n,n
Cc1cccc(OCC(=O)Nc2ccc3nc(Nc4cccc(Cl)c4)cc(C)c3c2)c1,n,u,x,u,n
CCc1ccccc1NCC(=O)Nc1ccc(Cl)c(C(F)(F)F)c1,u,n,n,18µM[quencher],n
COc1ccc2c(c1)Cc1sc(NC(=O)c3ccccc3)nc1-2,n,u,-36,u,u
CC1CCCc2sc3nc(SCC(=O)c4ccc(Br)cc4)nc(N)c3c21 (centres undefined),u,n,x,n,n
Cc1ccc(NC(=O)Cn2c(=O)n(CCCCCC(=O)NCc3ccc(F)cc3)c(=O)c3sccc32)cc1C,n,n,x,n,n
Cc1ccc(Cl)cc1-n1c(=O)c2sc3ccccc3c2n(CC(=O)NC2CCCC2)c1=O,u,n,x,n,n
Cc1cc([N+](=O)[O-])c(C)cc1-c1ccc(/C=N/NC(=O)c2cccnc2)o1,u,7.08µM,n,u,n
CCOc1ccccc1/C=N/NC(=O)c1cccc(S(=O)(=O)N(CC)CC)c1,n,n,-37.5,n,n
COc1ccc(N=C(NN)c2ccc3ccccc3n2)cc1,n,15.8µM,n,n,n
O=c1c(CO)cc(CO)cc(CO)c1O,n,x,n,n,n
Nc1nc(NCCO)nc(N2CCCCCC2)c1[N+](=O)[O-],x,x,n,x,n
COC(=O)c1c(C)[nH]c(O)c1C=Nc1ccc(C#N)cc1,n,n,-36,n,n
COc1ccccc1-c1cc(C(=O)Nc2cc(Cl)ccc2O)no1,n,n,x,7.9µM[quencher],n

# Assay outcomes (PubChem)
